Legend:
POU1 (OCT1 POU domain) = POU1 (OCT1 POU domain) (human, UniProt P14859 260-458); test: EMSA-SELEX-seq; no BOB1; 20 mM Tris-HCl pH 7.6, 140 mM NaCl, 10% glycerol, 0.5 mM EDTA, 0.05% Triton X-100, 0.1 mg/mL BSA, 0.1 mg/mL poly(dI-dC), 5 mM DTT, room temperature, 20 min; high values mean tight binding; conditions: protein: recombinant; dsDNA, one strand shown
How it was run: (§1)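 After expression in E. coli BL21, tagged POU-domain proteins were purified under denaturing conditions and then renatured. Each binding reaction held 30 ng protein and 300 ng of a PCR-amplified double-stranded random 35-nt library in 20 μL Tris–HCl pH 7.6 binding buffer, with or without 28 ng coactivator protein, for 20 min at RT. Bands holding complexes were cut from native 6% PAGE, eluted and PCR-amplified across four rounds, and the output was Illumina-sequenced. The value given for binding preference is the share, in percent, of sequenced 8-mers fitting a motif pattern.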

POU2 (OCT2 POU domain) = target: T1, POU2 (OCT2 POU domain) (human, UniProt P09086 175-386); test: as above; conditions: protein: recombinant; dsDNA, one strand shown
T1 sequence: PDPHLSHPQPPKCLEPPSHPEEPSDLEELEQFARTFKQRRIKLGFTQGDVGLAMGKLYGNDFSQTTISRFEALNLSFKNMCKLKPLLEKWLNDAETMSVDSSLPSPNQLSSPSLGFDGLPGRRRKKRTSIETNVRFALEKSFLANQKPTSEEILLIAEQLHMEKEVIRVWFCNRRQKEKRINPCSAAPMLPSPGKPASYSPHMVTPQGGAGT
How it was run: as §1

[1] = target: POU1 (OCT1 POU domain);BOB1 (OBF1, OCA-B) (human;human, UniProt P14859;Q16633 260-458;1-256, |); test: EMSA-SELEX-seq; with BOB1 (ternary complex band); 20 mM Tris-HCl pH 7.6, 140 mM NaCl, 10% glycerol, 0.5 mM EDTA, 0.05% Triton X-100, 0.1 mg/mL BSA, 0.1 mg/mL poly(dI-dC), 5 mM DTT, room temperature, 20 min; high values mean tight binding; conditions: protein: recombinant;recombinant; copies: 1;1; dsDNA, one strand shown
How it was run: as §1

[2] = target: T2, POU2 (OCT2 POU domain);BOB1 (OBF1, OCA-B) (human;human, UniProt P09086;Q16633 175-386;1-256, |); test: as above; conditions: protein: recombinant;recombinant; copies: 1;1; dsDNA, one strand shown
T2 sequence 1: T1 sequence
T2 sequence 2: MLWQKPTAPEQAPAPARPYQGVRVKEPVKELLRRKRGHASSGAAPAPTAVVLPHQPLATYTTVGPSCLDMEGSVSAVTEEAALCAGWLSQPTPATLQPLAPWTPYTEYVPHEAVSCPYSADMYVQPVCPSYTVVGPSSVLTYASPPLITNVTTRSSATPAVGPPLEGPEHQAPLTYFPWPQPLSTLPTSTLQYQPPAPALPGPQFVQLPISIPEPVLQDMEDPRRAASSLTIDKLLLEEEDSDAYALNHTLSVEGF
How it was run: as §1

POU1 (OCT1 POU domain), sequence (P14859 260-458): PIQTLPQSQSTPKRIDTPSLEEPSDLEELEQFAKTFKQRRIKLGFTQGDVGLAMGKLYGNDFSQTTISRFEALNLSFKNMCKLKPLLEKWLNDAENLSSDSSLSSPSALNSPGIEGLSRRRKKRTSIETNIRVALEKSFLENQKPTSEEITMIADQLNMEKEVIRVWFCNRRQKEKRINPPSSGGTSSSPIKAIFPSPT

## ACCCGAAT
POU1 (OCT1 POU domain)
  binding signal: 0.0233 % of ANNNNAAN 8-mers
POU2 (OCT2 POU domain)
  binding signal: 0.0386 % of ANNNNAAN 8-mers
[1]
  binding signal: 0.0219 % of ANNNNAAN 8-mers
[2]
  binding signal: 0.0248 % of ANNNNAAN 8-mers

## ATTACAAT
POU1 (OCT1 POU domain)
  binding signal: 0.195 % of ANNNNAAN 8-mers
POU2 (OCT2 POU domain)
  binding signal: 0.26 % of ANNNNAAN 8-mers
[1]
  binding signal: 0.0847 % of ANNNNAAN 8-mers
[2]
  binding signal: 0.0966 % of ANNNNAAN 8-mers

## AGTCCAAT
POU1 (OCT1 POU domain)
  binding signal: 0.0385 % of ANNNNAAN 8-mers
POU2 (OCT2 POU domain)
  binding signal: 0.0466 % of ANNNNAAN 8-mers
[1]
  binding signal: 0.0421 % of ANNNNAAN 8-mers
[2]
  binding signal: 0.0371 % of ANNNNAAN 8-mers

## ATATCAAC
POU1 (OCT1 POU domain)
  binding signal: 0.0481 % of ANNNNAAN 8-mers
POU2 (OCT2 POU domain)
  binding signal: 0.0449 % of ANNNNAAN 8-mers
[1]
  binding signal: 0.0367 % of ANNNNAAN 8-mers
[2]
  binding signal: 0.0471 % of ANNNNAAN 8-mers

## ATTAGAAT
POU1 (OCT1 POU domain)
  binding signal: 0.5 % of ANNNNAAN 8-mers
POU2 (OCT2 POU domain)
  binding signal: 0.61 % of ANNNNAAN 8-mers
[1]
  binding signal: 0.133 % of ANNNNAAN 8-mers
[2]
  binding signal: 0.18 % of ANNNNAAN 8-mers

## ACCTAAAC
POU1 (OCT1 POU domain)
  binding signal: 0.013 % of ANNNNAAN 8-mers
POU2 (OCT2 POU domain)
  binding signal: 0.0178 % of ANNNNAAN 8-mers
[1]
  binding signal: 0.0211 % of ANNNNAAN 8-mers
[2]
  binding signal: 0.0223 % of ANNNNAAN 8-mers

## ACTCTAAG
POU1 (OCT1 POU domain)
  binding signal: 0.0214 % of ANNNNAAN 8-mers
POU2 (OCT2 POU domain)
  binding signal: 0.0224 % of ANNNNAAN 8-mers
[1]
  binding signal: 0.0258 % of ANNNNAAN 8-mers
[2]
  binding signal: 0.0206 % of ANNNNAAN 8-mers

## ATTATAAG
POU1 (OCT1 POU domain)
  binding signal: 0.121 % of ANNNNAAN 8-mers
POU2 (OCT2 POU domain)
  binding signal: 0.163 % of ANNNNAAN 8-mers
[1]
  binding signal: 0.0843 % of ANNNNAAN 8-mers
[2]
  binding signal: 0.0966 % of ANNNNAAN 8-mers

## AGCGTAAC
POU1 (OCT1 POU domain)
  binding signal: 0.0168 % of ANNNNAAN 8-mers
POU2 (OCT2 POU domain)
  binding signal: 0.0207 % of ANNNNAAN 8-mers
[1]
  binding signal: 0.0144 % of ANNNNAAN 8-mers
[2]
  binding signal: 0.0149 % of ANNNNAAN 8-mers

## ACACAAAA
POU1 (OCT1 POU domain)
  binding signal: 0.0454 % of ANNNNAAN 8-mers
POU2 (OCT2 POU domain)
  binding signal: 0.0374 % of ANNNNAAN 8-mers
[1]
  binding signal: 0.0644 % of ANNNNAAN 8-mers
[2]
  binding signal: 0.0363 % of ANNNNAAN 8-mers

## AAGTCAAA
POU1 (OCT1 POU domain)
  binding signal: 0.141 % of ANNNNAAN 8-mers
POU2 (OCT2 POU domain)
  binding signal: 0.113 % of ANNNNAAN 8-mers
[1]
  binding signal: 0.258 % of ANNNNAAN 8-mers
[2]
  binding signal: 0.165 % of ANNNNAAN 8-mers

## ACTTCAAT
POU1 (OCT1 POU domain)
  binding signal: 0.0256 % of ANNNNAAN 8-mers
POU2 (OCT2 POU domain)
  binding signal: 0.038 % of ANNNNAAN 8-mers
[1]
  binding signal: 0.0363 % of ANNNNAAN 8-mers
[2]
  binding signal: 0.0446 % of ANNNNAAN 8-mers

## AAGGTAAG
POU1 (OCT1 POU domain)
  binding signal: 0.0416 % of ANNNNAAN 8-mers
POU2 (OCT2 POU domain)
  binding signal: 0.0478 % of ANNNNAAN 8-mers
[1]
  binding signal: 0.0468 % of ANNNNAAN 8-mers
[2]
  binding signal: 0.0545 % of ANNNNAAN 8-mers

## ATGGCAAG
POU1 (OCT1 POU domain)
  binding signal: 0.0355 % of ANNNNAAN 8-mers
POU2 (OCT2 POU domain)
  binding signal: 0.0414 % of ANNNNAAN 8-mers
[1]
  binding signal: 0.0351 % of ANNNNAAN 8-mers
[2]
  binding signal: 0.0371 % of ANNNNAAN 8-mers

## AGTCCAAC
POU1 (OCT1 POU domain)
  binding signal: 0.0114 % of ANNNNAAN 8-mers
POU2 (OCT2 POU domain)
  binding signal: 0.0167 % of ANNNNAAN 8-mers
[1]
  binding signal: 0.0144 % of ANNNNAAN 8-mers
[2]
  binding signal: 0.0248 % of ANNNNAAN 8-mers
